Experimental findings from PubChem BioAssay (NCI) are described below.

Among the test systems are EKVX NSCLC; SN12C renal; UO-31 renal; TK-10 renal; ACHN renal; CAKI-1 renal; A498 renal; CCRF-CEM leukemia; MOLT-4 leukemia; SR leukemia; RPMI-8226 leukemia; OVCAR-5 ovarian; OVCAR-4 ovarian; SK-OV-3 ovarian; IGROV1 ovarian; OVCAR-3 ovarian; HS 578T breast; NCI/ADR-RES ovarian; OVCAR-8 ovarian.
Common to all, as to experiment: NCI-60 one-dose screen, 48 h (100 = growth as untreated, 0 = no growth, -100 = all killed)
Common to all, as to conditions: 10 µM unless noted

The structures appear in SMILES notation. Compounds without any hit were thinned out: in the full panel of roughly 83,000, 20% have a hit.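 Activity criterion: percent growth below 10, measured after cells in 96-well plates were exposed to a single compound concentration for 48 hours.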 A number with no mark means an inactive call. The source made the active and inactive calls.

As for `Clc1ccc(-c2nnc(-c3ccco3)o2)cc1`, the growth with EKVX NSCLC is 100%; in the experiment on SN12C renal, 82.6%; with UO-31 renal it was 84.4%; in the experiment with TK-10 renal it was 120%; in the experiment with ACHN renal it was 100%; in the experiment on CAKI-1 renal it was 73.3%. The growth in the experiment with A498 renal is 103%; in the experiment on CCRF-CEM leukemia it was 87.4%; with MOLT-4 leukemia it was 90.1%; with SR leukemia it was 89.7%; in the experiment on RPMI-8226 leukemia, 93.8%; with OVCAR-5 ovarian, 82.4%. The growth with OVCAR-4 ovarian is 95.4%; in the experiment with SK-OV-3 ovarian it was 102%; in the experiment with IGROV1 ovarian, 93.8%; in the experiment on OVCAR-3 ovarian, 107%; in the experiment on HS 578T breast it was 107%; in the experiment with NCI/ADR-RES ovarian it was 104%.

As for `C[C@@H]1C(=O)N(C[C@@H](Cc2ccccc2)NC(=O)OCc2ccccc2)[C@]1(Cc1ccccc1)C(=O)OCc1ccccc1`, the growth with EKVX NSCLC was 18.1%; in the experiment on SN12C renal it was 41.7%; in the experiment on UO-31 renal, 8.74% (active); in the experiment with TK-10 renal, 21.4%; in the experiment on ACHN renal, 22.3%; in the experiment on CAKI-1 renal, 34.8%. The growth was -13.8% (active) with A498 renal; 67.3% in the experiment with CCRF-CEM leukemia; 6.42% (active) in the experiment on MOLT-4 leukemia; 19.6% in the experiment on RPMI-8226 leukemia; 40.2% in the experiment on OVCAR-8 ovarian; 69.1% with OVCAR-5 ovarian. The growth with OVCAR-4 ovarian was 1.48% (active); in the experiment on SK-OV-3 ovarian, 54.5%; in the experiment on OVCAR-3 ovarian it was 43.3%; in the experiment with HS 578T breast it was 55.2%; in the experiment with NCI/ADR-RES ovarian it was 21%.

`O=C1C2=C(CCN(Cc3ccccc3)C2)N2CCN=C2N1Cc1ccc(C(F)(F)F)cc1`: the growth in the experiment with EKVX NSCLC was 20.6%; with SN12C renal, 23.1%; with UO-31 renal, 25.4%; in the experiment with TK-10 renal, 37.7%; with ACHN renal, 31.3%; in the experiment on CAKI-1 renal it was 28.6%. Moreover, the growth is -0.0454% (active) in the experiment with A498 renal; 59.8% in the experiment with MOLT-4 leukemia; 49.5% in the experiment on SR leukemia; 19% in the experiment on RPMI-8226 leukemia; 17% in the experiment with OVCAR-8 ovarian; 56.9% with OVCAR-5 ovarian. For the same molecule, the growth was -4.49% (active) in the experiment with OVCAR-4 ovarian; 21% with SK-OV-3 ovarian; 33% with IGROV1 ovarian; 23.9% with OVCAR-3 ovarian; 36% in the experiment with HS 578T breast; 16.6% in the experiment with NCI/ADR-RES ovarian.

Turning to `CC(C)(C)N1CC(OC(N)=O)C1`, the growth in the experiment on EKVX NSCLC was 90.2%; in the experiment on SN12C renal, 100%; in the experiment on UO-31 renal, 85.5%; in the experiment with TK-10 renal, 94.8%; with ACHN renal, 106%; in the experiment on CAKI-1 renal, 41%. The growth in the experiment on A498 renal is 105%; in the experiment on MOLT-4 leukemia it was 133%; with SR leukemia it was 128%; in the experiment with OVCAR-5 ovarian it was 110%; in the experiment on OVCAR-4 ovarian, 101%; in the experiment with SK-OV-3 ovarian it was 113%. The growth in the experiment on IGROV1 ovarian was 110%; with OVCAR-3 ovarian, 120%; in the experiment with HS 578T breast, 116%; with NCI/ADR-RES ovarian it was 117%.

On to `CC/C=C/[C@@H]1C=C[C@@H]2CCC[C@H]2[C@@H]1CC[C@H](O)[C@H](C)N`, for which the growth in the experiment with EKVX NSCLC is 82.3%; in the experiment on SN12C renal, 41.1%; in the experiment on UO-31 renal, -80% (active); in the experiment on TK-10 renal, 8.1% (active); in the experiment on ACHN renal, -56.8% (active); in the experiment with CAKI-1 renal it was -50.6% (active). Further, the growth with A498 renal is 82.1%; in the experiment on CCRF-CEM leukemia, -44% (active); with MOLT-4 leukemia it was -47.2% (active); with SR leukemia it was -40.1% (active); in the experiment with RPMI-8226 leukemia, -50.2% (active); in the experiment with OVCAR-5 ovarian, -29% (active). The growth with OVCAR-4 ovarian was 32.8%; in the experiment with SK-OV-3 ovarian, -15.9% (active); with IGROV1 ovarian, 1.42% (active); in the experiment on OVCAR-3 ovarian it was -64.8% (active); with HS 578T breast, -44.3% (active); in the experiment with NCI/ADR-RES ovarian, -33.4% (active).

Consider `CC(/C=N/NC(=O)c1cc(-c2ccco2)[nH]n1)=C\c1ccccc1`, for which the growth is 89.2% in the experiment with EKVX NSCLC; 95% with SN12C renal; 96.8% with UO-31 renal; 123% with TK-10 renal; 93.1% with ACHN renal; 80.8% in the experiment on CAKI-1 renal. Further, the growth in the experiment on A498 renal is 110%; with CCRF-CEM leukemia, 92.3%; in the experiment with MOLT-4 leukemia it was 96.6%; with SR leukemia, 88.7%; with RPMI-8226 leukemia, 84.7%; in the experiment with OVCAR-5 ovarian, 96.9%. Moreover, the growth with OVCAR-4 ovarian was 99.6%; in the experiment on SK-OV-3 ovarian it was 97.4%; in the experiment with IGROV1 ovarian it was 107%; in the experiment on OVCAR-3 ovarian it was 107%; in the experiment with HS 578T breast, 30.3%; in the experiment with NCI/ADR-RES ovarian, 97.8%.

Regarding `COC(=O)CCCNC(=O)C(=O)c1c(O)c(O)c(C(C)C)c2cc(C)c(-c3c(C)cc4c(C(C)C)c(O)c(O)c(C(=O)C(=O)NCCCC(=O)OC)c4c3O)c(O)c12`, the growth was 2.47% (active) with EKVX NSCLC; 16.6% in the experiment with SN12C renal; 7.48% (active) in the experiment with TK-10 renal; 3.45% (active) in the experiment on ACHN renal; 32.7% in the experiment on CAKI-1 renal; -7.28% (active) with A498 renal. The growth was 16.1% in the experiment with CCRF-CEM leukemia; 8.94% (active) with MOLT-4 leukemia; -1.66% (active) in the experiment with SR leukemia; 17.1% in the experiment with RPMI-8226 leukemia; 4.86% (active) in the experiment on OVCAR-5 ovarian; -3.33% (active) with OVCAR-4 ovarian. Besides, the growth in the experiment with SK-OV-3 ovarian was -4.94% (active); in the experiment on IGROV1 ovarian it was 18.2%; with OVCAR-3 ovarian it was 4.88% (active); in the experiment on HS 578T breast, 12.2%; in the experiment with NCI/ADR-RES ovarian it was 9.74% (active).

As to `O=C1Nc2ccccc2SC1c1ccccc1Cl` (stereo not drawn), the growth with EKVX NSCLC is 95.2%; in the experiment with SN12C renal, 108%; with UO-31 renal, 103%; in the experiment on TK-10 renal, 88.7%; with ACHN renal it was 115%; in the experiment on CAKI-1 renal it was 71.9%. Besides, the growth with A498 renal is 96.3%; in the experiment on CCRF-CEM leukemia it was 83.9%; in the experiment on MOLT-4 leukemia it was 86.4%; in the experiment with SR leukemia, 10.4%; with RPMI-8226 leukemia it was 75%; in the experiment on OVCAR-5 ovarian, 98.1%. Also, the growth was 80.4% in the experiment with OVCAR-4 ovarian; 114% in the experiment on SK-OV-3 ovarian; 101% in the experiment on IGROV1 ovarian; 83% with OVCAR-3 ovarian; 80.4% in the experiment on HS 578T breast; 101% with NCI/ADR-RES ovarian.

Take `CCc1c(C(=O)N[C@@H]2c3cc(Cl)ccc3CC[C@@H]2O)[nH]c(C)c1C(C)=O`: the growth in the experiment on EKVX NSCLC was 76%; with UO-31 renal, 76.8%; in the experiment on TK-10 renal, 87.4%; in the experiment with ACHN renal, 77.6%; in the experiment with CAKI-1 renal it was 71.5%; in the experiment with A498 renal, 67.6%. The growth in the experiment on CCRF-CEM leukemia was 85.2%; with MOLT-4 leukemia, 68.8%; with SR leukemia, 52.5%; in the experiment on RPMI-8226 leukemia, 59.7%; with OVCAR-8 ovarian, 71.4%; with OVCAR-5 ovarian, 97.9%. The growth is 95.9% with OVCAR-4 ovarian; 74.4% with SK-OV-3 ovarian; 59% in the experiment with IGROV1 ovarian; 81.8% in the experiment with OVCAR-3 ovarian; 77.5% in the experiment on HS 578T breast; 82.7% with NCI/ADR-RES ovarian.
